A selection: hits, their analogues and other compounds. The true share with any hit is near 7.6%.
ELG1 DNA repair = blocks ELG1-dependent DNA repair in HEK293T cells. 330,000 compounds, 2.3% hits. AID 504467. HEK293T ELG1-luciferase reporter, luminescence, 16 h; DNA damage induced by 5-fluorouridine. Potency, µM (highest dose often 46.1 µM), most hits filed as inhibitors; further: nearly all actives have a fitted effect of over 55% in size
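Reporter activity after DNA damage by 5-fluorouridine is monitored. Compound-treated cells incubate 16 hr at 37 °C, then ONE-Glo is added for 30 min before luminescence reading.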
BRCA1 expr up = activators of BRCA1 expression. 380,000 compounds, 1.1% hits. AID 624202. MCF7-BRCA1-FFLuc reporter, luminescence, 48 h; response scale: scaled: vehicle 0%, 10 µM genistein 100%. Potency, µM (highest dose often 46.1 µM), actives largely listed as activators; further: nearly all actives have a fitted effect of over 80% in size
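Reporter cells (MCF7, BRCA1 promoter-firefly luciferase) received library compounds across a concentration series for 48 h. End-point luminescence was measured and concentration-effect curves derived after normalization.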
Giardia kill = Giardia lamblia killing. 340,000 compounds, 0.15% hits. activity change, % at 7.66 µM, hits read low. Giardia lamblia trophozoite viability; in the data active means activity change below about -80%; inconclusive means between about -30% and that limit;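 further: parasites exposed to compound for two days anaerobically before the ATP read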
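Media and compound were dispensed first, then trophozoites at 100 cells/well; plates sat 48 hrs at 37 deg C without oxygen before ATP luminescence reagent was added and read after 15-30 min at room temperature.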
p53 reactivator = re-activators of mutant p53. H1299 p53-A138V BP100-luciferase reporter, luminescence, 24 h. Potency, µM (titrated, usually from 92.2 µM), usual class: activators. 320,000 compounds, 0.063% hits. AID 504706; further: nearly all actives have a fitted effect of over 45% in size
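H1299 (p53-null), stable ts p53-A138V + BP100-Luc; 1000 cells/well, Opti-MEM/10% FBS; cpd 4 pt, 1:5; 24 h, 37 deg C, 5% CO2; detection reagent 10 min RT; luminescence.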
RORgamma inh = ROR gamma (mouse) transcription inhibition. 310,000 compounds, 5.4% hits. Drosophila S2 Gal4-RORgamma UAS-luciferase reporter, 20 h. Potency, µM (highest dose often 53.6 µM), usual class: inhibitors. AID 2551. P51450; further: nearly all actives have a fitted effect of over 60% in size
Target sequence (P51450 whole entry, looked up, the tested form may be a part): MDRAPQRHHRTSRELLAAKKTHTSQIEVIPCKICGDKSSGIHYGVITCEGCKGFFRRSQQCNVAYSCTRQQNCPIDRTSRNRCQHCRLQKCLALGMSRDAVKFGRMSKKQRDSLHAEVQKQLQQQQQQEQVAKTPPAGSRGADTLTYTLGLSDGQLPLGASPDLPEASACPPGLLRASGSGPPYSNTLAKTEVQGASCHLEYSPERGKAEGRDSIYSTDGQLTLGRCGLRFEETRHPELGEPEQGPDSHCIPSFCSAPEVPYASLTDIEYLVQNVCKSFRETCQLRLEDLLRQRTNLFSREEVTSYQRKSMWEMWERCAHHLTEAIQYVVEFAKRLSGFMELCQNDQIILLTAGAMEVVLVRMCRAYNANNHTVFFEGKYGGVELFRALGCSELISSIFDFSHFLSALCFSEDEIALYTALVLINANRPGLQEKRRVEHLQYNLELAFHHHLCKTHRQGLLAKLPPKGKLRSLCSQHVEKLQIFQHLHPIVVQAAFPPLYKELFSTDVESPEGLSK
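A Gal4/UAS one-hybrid system in insect cells: metallothionein-promoter Gal4–ROR gamma fusion plus Photinus luciferase reporter. Copper sulfate 700 uM final, 20 hr ambient incubation, luminescent detection after 10 min with reagent.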
Gal4-VP16 FLuc = Gal4-VP16 reporter inhibition counter-screen; AID 2546; Drosophila S2 Gal4-VP16 UAS-luciferase, luminescence, 20 h; Potency, µM (top dose mostly 53.6 µM), most hits filed as inhibitors; 310,000 compounds, 3.5% hits;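 further: Gal4-VP16 expression switched on by copper sulfate through the metallothionein promoter; nearly all actives have a fitted effect of over 50% in size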
Large screens that a line does not name were inactive. Unless noted, the call rests on the fitted dose curve; in most records, active means well fitted curve in the direction sought with a large enough effect; inconclusive means small, poorly fitted or top-dose-only effect, or another doubt; inactive means no such curve, though single readings can be large; an effect the other way counts as inactive or inconclusive.

CCOc1cc(C(F)(F)F)cnc1/C(N)=N/O	none
N#C/C(=C\c1cn(CCOc2ccccc2F)c2ccccc12)C(=O)NCc1cccs1	none
O=C(c1ccc(S(=O)(=O)N2CCCC2)cc1)N1CCC(CN2C(=O)c3cccc4cccc(c34)C2=O)CC1	ELG1 DNA repair 10µM, RORgamma inh inconclusive
CCC(=O)N(CC)c1nc(-c2ccc(OC)cc2)cs1	ELG1 DNA repair inconclusive, BRCA1 expr up 11µM, p53 reactivator inconclusive
COc1ccc(-n2c(=S)[nH]c3cc(C(=O)Nc4ccc(F)cc4)ccc3c2=O)c(OC)c1	ELG1 DNA repair inconclusive, RORgamma inh 10µM, Gal4-VP16 FLuc 17.8µM
O=C(Nc1ccccc1Cl)N1CCN(c2ncccn2)CC1	none
Nc1nc2c(F)cccc2s1	ELG1 DNA repair inconclusive
Cc1cc(SCC(=O)N/N=C/c2ccc(O)c(O)c2O)c(C)cc1Br	RORgamma inh 2.82µM, Gal4-VP16 FLuc inconclusive
C[C@H](CO)N1C[C@H](C)[C@@H](CN(C)C(=O)NC2CCCCC2)Oc2c(NC(=O)Nc3ccccc3)cccc2C1=O	ELG1 DNA repair inconclusive (no result: RORgamma inh, Gal4-VP16 FLuc)
COc1ccccc1NC(=S)NC1CCCCCCCCCCC1	ELG1 DNA repair inconclusive, RORgamma inh 2.82µM, Gal4-VP16 FLuc inconclusive
CN1/C(=C\C(=O)C[n+]2cccc(Br)c2)C(C)(C)c2ccccc21	ELG1 DNA repair inconclusive, Gal4-VP16 FLuc 12.6µM
CCOC(=O)C(=Cc1ccc(F)cc1)C(=O)OCC	ELG1 DNA repair inconclusive, RORgamma inh 10µM, Gal4-VP16 FLuc inconclusive (no result: BRCA1 expr up, Giardia kill)
COc1ccc(-c2nnc(-c3ccc(N)cc3)o2)cc1	ELG1 DNA repair inconclusive, BRCA1 expr up inconclusive
CCCCn1nc(NC(=O)COC)c2cc3cc(OC)ccc3nc21	ELG1 DNA repair inconclusive
COc1ccc(-c2nn(-c3ccccc3)cc2/C=N/O)cc1OC	RORgamma inh 1µM, Gal4-VP16 FLuc 1.78µM
CN(C)S(=O)(=O)c1cccc(N=C2SCCN2Cc2ccccc2)c1	ELG1 DNA repair 18µM, Gal4-VP16 FLuc inconclusive
CCOc1ccc(C2/C(=C(\O)c3ccc4c(c3)OCCO4)C(=O)C(=O)N2CCCN2CCOCC2)cc1OC (centres undefined)	none
CCOc1cc2[nH]c(=S)n(CCCN3CCOCC3)c(=O)c2cc1OCC	none
O=c1[nH]cc(F)c(=O)[nH]1	none
[O-]/C(=C(\C(=S)Nc1cccc2ccccc12)[n+]1cccc(CO)c1)c1ccc(Cl)s1	ELG1 DNA repair inconclusive
CC(C)c1cccc(-c2csc(C(C)(O)c3ccncc3)n2)c1 (centres undefined)	none (no result: ELG1 DNA repair, Giardia kill, p53 reactivator, RORgamma inh, Gal4-VP16 FLuc)
CN1/C(=C\C(=O)CSc2cccc[n+]2[O-])C(C)(C)c2ccccc21	RORgamma inh 7.08µM, Gal4-VP16 FLuc inconclusive
CC1(C)CC(=O)C(C=Nc2cccnc2/N=C/C2=C(O)CC(C)(C)CC2=O)=C(O)C1	RORgamma inh 10µM
Nc1nonc1N/N=C/c1c(O)ccc2ccccc12	RORgamma inh 11.2µM
O=C(COC(=O)c1cc(Br)ccc1O)NCCC1=CCCCC1	none (no result: ELG1 DNA repair, Giardia kill, p53 reactivator, RORgamma inh, Gal4-VP16 FLuc)
COC(=O)c1sccc1NC(=S)Nc1ccc(OC)cc1	RORgamma inh 6.31µM, Gal4-VP16 FLuc 14.1µM
CCCCC(=O)NC(=S)Nc1ccccc1N1CCCCC1	RORgamma inh 4.5µM, Gal4-VP16 FLuc 8.9µM
CCCCOc1ncnc2c1[nH]c1ccccc12	ELG1 DNA repair inconclusive, p53 reactivator inconclusive, RORgamma inh inconclusive, Gal4-VP16 FLuc 10µM
CCCCC(=O)Nc1nc(C)c(-c2csc(Nc3ccccc3OC)n2)s1	ELG1 DNA repair 16µM
COc1ccc(C(=O)Nn2cnc3ccccc3c2=O)c(OC)c1	ELG1 DNA repair inconclusive, BRCA1 expr up 8.9µM
CCOC(=O)N/N=C\c1sccc1C	ELG1 DNA repair inconclusive, Gal4-VP16 FLuc inconclusive
Cc1ccc(Cn2nnc3c(=O)[nH]c(C4CCN(S(=O)(=O)c5ccc(S(=O)(=O)NC6CC6)cc5)CC4)nc32)cc1	ELG1 DNA repair inconclusive
c1ccc2cc(CSCc3nc4ccccc4[nH]3)ccc2c1	RORgamma inh inconclusive, Gal4-VP16 FLuc 11.2µM
O=C(N/N=C/c1ccc(-c2ccc(Br)cc2)o1)c1ccc2c(c1)OCO2	RORgamma inh 3.5µM, Gal4-VP16 FLuc 10µM
Nc1nonc1-n1nnc(C(=O)N/N=C/c2ccc(OCc3ccc(F)cc3)cc2)c1COc1ccccc1	BRCA1 expr up inconclusive, RORgamma inh 7.1µM, Gal4-VP16 FLuc inconclusive
O=C(COc1ccc(Cl)cc1Cl)NNC(=S)NC(=O)c1ccco1	RORgamma inh 11.2µM, Gal4-VP16 FLuc inconclusive
CCOc1cc2[nH]c(=S)n(CCc3ccc(OC)c(OC)c3)c(=O)c2cc1OCC	none
Cc1ccc(NC(=O)/C=C/c2ccc([N+](=O)[O-])s2)c(C)c1	ELG1 DNA repair inconclusive
Cc1snc2sc(C(=O)c3ccc(F)cc3)c(N)c12	ELG1 DNA repair inconclusive, BRCA1 expr up 10µM
C=C1CC[C@H](O)C/C1=C/C=C1\CCC[C@]2(C)[C@@H]([C@H](C)CC[C@@H](O)C(C)(C)O)CC[C@@H]12	Gal4-VP16 FLuc inconclusive (no result: ELG1 DNA repair, BRCA1 expr up, Giardia kill, p53 reactivator)
O=C(O)/C(CC(=O)c1ccc(Cl)cc1)=N/Nc1ccc([N+](=O)[O-])cc1[N+](=O)[O-]	none
COc1c(C)cc(Br)cc1C(=O)Nc1cccc(-c2nc3ncccc3o2)c1	ELG1 DNA repair 18µM
Cc1ccc(CSc2nc3ccncc3[nH]2)cc1	ELG1 DNA repair inconclusive, BRCA1 expr up inconclusive, Giardia kill -90, RORgamma inh 7.9µM, Gal4-VP16 FLuc 7.9µM (no result: p53 reactivator)
CCc1ccc(C(=O)NC(=S)NCc2cccnc2)cc1	Gal4-VP16 FLuc inconclusive
CCCSc1nsc(NC(=O)CCC)n1	ELG1 DNA repair inconclusive, BRCA1 expr up 1.4µM
CCCN(C(=O)c1cc2c(s1)-c1ccccc1OC2)c1ccc(C(C)C)cc1	none (no result: ELG1 DNA repair, Giardia kill, p53 reactivator, RORgamma inh, Gal4-VP16 FLuc)
O=C1CN(C(=O)NCC(=O)N[C@H](Cc2ccccc2)C(=O)O)c2ccccc2N1	none (no result: p53 reactivator)
CC(=O)N1CCOc2ccc(S(=O)(=O)N3CCN(c4cc(C)ccc4C)CC3)cc21	none
CC[C@H](C)[C@H](NC(=O)[C@H](Cc1ccc(O)cc1)NC(=O)[C@H](Cc1cnc[nH]1)NC(=O)[C@H](CCCNC(=N)N)NC(=O)[C@H](CC(C)C)NC(=O)[C@H](C)NC(=O)[C@H](CO)NC(=O)[C@H](Cc1ccc(O)cc1)NC(=O)[C@H](Cc1ccc(O)cc1)NC(=O)[C@H](CCCNC(=N)N)NC(=O)[C@H](C)NC(=O)[C@H](CC(C)C)NC(=O)[C@H](CC(=O)O)NC(=O)[C@H](CCC(=O)O)NC(=O)[C@H](C)NC(=O)[C@@H]1CCCN1C(=O)[C@H](C)NC(=O)[C@H](CC(=O)O)NC(=O)[C@H](CCC(=O)O)NC(=O)CNC(=O)[C@@H]1CCCN1C(=O)[C@H](CC(N)=O)NC(=O)[C@H](CC(=O)O)NC(=O)[C@@H]1CCCN1C(=O)[C@H](CCCCN)NC(=O)[C@H](CO)NC(=O)[C@@H]1CCCN1C(=O)[C@@H](N)Cc1ccc(O)cc1)C(=O)N[C@@H](CC(N)=O)C(=O)N[C@@H](CC(C)C)C(=O)N[C@H](C(=O)N[C@H](C(=O)N[C@@H](CCCNC(=N)N)C(=O)N[C@@H](CCC(N)=O)C(=O)N[C@@H](CCCNC(=N)N)C(=O)N[C@@H](Cc1ccc(O)cc1)C(N)=O)[C@@H](C)O)[C@@H](C)CC	none (no result: ELG1 DNA repair, BRCA1 expr up, Giardia kill, p53 reactivator)
COc1ccc(NS(=O)(=O)c2cc(NC(=O)c3ccncc3)ccc2N2CCOCC2)cc1	none
CSc1cccc(NC(=O)COC(=O)C2CCN(S(=O)(=O)c3ccccc3)CC2)c1	none (no result: RORgamma inh, Gal4-VP16 FLuc)
CCOC(=O)c1c(NC(=O)CCc2ccc(CC)o2)sc(C)c1C	ELG1 DNA repair inconclusive

Screening results: PubChem BioAssay, National Center for Advancing Translational Sciences (NCATS)
